This is part of a sample that, as a whole, favours compounds with a hit. Of some 79,000 tested, about 15% had one in any assay. Unmarked numbers belong to inactive results. Active and inactive are the calls of the source. Cut-off read from the data, not from the text of the source: active = growth inhibition above about 70%; inactive = the rest.
Assays:
[1] = NCI Yeast Anticancer Drug Screen. Data for the rad50 strain (AID 155);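 note: 0% = growth of vehicle-only cultures of the same strain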; details: S. cerevisiae rad50 strain growth inhibition, active compounds read high
In short: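 Compounds were tested on a yeast strain with an engineered DNA damage repair alteration; the reported value is growth inhibition normalised to vehicle treatment.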

[2] = NCI Yeast Anticancer Drug Screen. Data for the mec2-1 strain (AID 157); details: S. cerevisiae mec2-1 strain, active compounds read high
In short: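 mec2-1 yeast strain, carrying an alteration in DNA damage repair or cell cycle control, was exposed to compounds; growth inhibition was measured relative to vehicle-treated controls.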

[3] = NCI Yeast Anticancer Drug Screen. Data for the sgs1 mgt1 strain (AID 161);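 note: 0% = growth of cultures given vehicle only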; details: S. cerevisiae sgs1 mgt1 strain, active compounds read high
In short: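 Compounds are added to genetically altered yeast, and growth is compared with cultures given vehicle alone to give percent inhibition.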

[4] = NCI Yeast Anticancer Drug Screen. Data for the cln2 rad14 strain (AID 165);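 note: 0% = growth equal to vehicle treated cultures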; details: S. cerevisiae cln2 rad14 strain, active compounds read high
In short: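 Yeast carrying cln2 and rad14 alterations (cell cycle control and DNA damage repair) were exposed to compounds. Growth inhibition was measured against vehicle-treated controls.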

[5] = NCI Yeast Anticancer Drug Screen. Data for the bub3 strain (AID 167); details: S. cerevisiae bub3 mutant strain, active compounds read high
In short: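 Growth of a checkpoint-deficient yeast mutant is measured after compound exposure. Values represent inhibition relative to vehicle.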

[6] = NCI Yeast Anticancer Drug Screen. Data for the mlh1 rad18 strain (AID 175); details: S. cerevisiae mlh1 rad18 strain growth inhibition, active compounds read high
In short: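 Growth inhibition of the yeast strain was measured after compound exposure and expressed relative to vehicle-treated controls. The strain carries defined defects in DNA damage repair.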

[7] = at 5.0 µM (retest, dose inferred, filed as 0.5)
[8] = at 50.0 µM (retest, dose inferred, filed as 5.0)

Row | SMILES | growth inhibition [1, 7] | growth inhibition [1, 8] | growth inhibition ([1]; at 50.0 µM) | growth inhibition [2, 7] | growth inhibition [2, 8] | growth inhibition ([2]; at 50.0 µM) | growth inhibition [3, 7] | growth inhibition [3, 8] | growth inhibition ([3]; at 50.0 µM) | growth inhibition [4, 7] | growth inhibition [4, 8] | growth inhibition ([4]; at 50.0 µM) | growth inhibition [5, 7] | growth inhibition [5, 8] | growth inhibition ([5]; at 50.0 µM) | growth inhibition [6, 7] | growth inhibition [6, 8] | growth inhibition ([6]; at 50.0 µM)
1 | OCCc1c2ccccc2cc2ccccc12 | -135% | -50% | 41.5% | -44% | -41% | 10.6% | -61% | -36% | 11.7% | -52% | -48% | 11.8% | -60% | -43% | 3.35% | -127% | -74% | 59.8%
2 | C/C(=N/NC(N)=S)C(C)C | 11% | 37% | 14.3% | 2% | 2% | -9.9% | 2% | 3% | -11.1% | 4% | -5% | 37.6% | 1% | -3% | 17.4% | 2% | -2% | 4.8%
3 | CC(=NCC(=O)O)c1ccccc1 | -12% | -6% | 48.5% | -6% | -3% | -20.2% | -8% | -4% | -52.9% | 2% | -6% | -4.8% | 10% | 13% | -22.1% | -4% | 1% | -5.7%
4 | COc1cc(C2C(Cl)C(=O)N2NC(=O)c2ccc(NC(C)=O)cc2)cc(OC)c1OC (stereo not given) | 1% | -16% | -8.6% | -9% | -16% | -10.1% | -9% | -7% | 8.15% | -16% | -5% | 19.1% | 3% | -2% | -9.3% | -10% | 3% | 12.3%
5 | Oc1cccc2ccncc12 | 7% | 9% | 29.3% | -14% | 14% | 20.4% | 3% | 16% | 22.1% | 13% | 29% | 9.05% | 2% | 14% | 21.1% | 2% | 43% | 58.4%
6 | COC(=O)C1c2cc(C)ccc2-c2ccc(C)cc21 | 31% | 2% | 13.6% | 3% | -17% | 13.3% | 0% | 23% | 2.95% | -14% | 8% | 30.2% | -10% | 18% | 6.75% | 4% | 26% | 49.5%
7 | Cn1cnc([N+](=O)[O-])c1Sc1nnnn1-c1ccccc1 | 53% | 86% (active) | 82% (active) | 29% | 70% (active) | 75.8% (active) | 47% | 71% (active) | 68.7% | 32% | 51% | 36.1% | 42% | 75% (active) | 80.8% (active) | 60% | 91% (active) | 80.5% (active)
8 | Cc1ccc(NN)cc1 | 23% | 97% (active) | 83.8% (active) | 0% | 69% | 40.7% | 26% | 46% | 70.3% (active) | 4% | 75% (active) | 21.1% | 3% | 96% (active) | 52.6% | 11% | 94% (active) | 80.5% (active)
9 | O=C(/C=C\C(=O)Nc1cccc(N(Cc2ccccc2)Cc2ccccc2)c1)Nc1cccc(N(Cc2ccccc2)Cc2ccccc2)c1 | -5% | 2% | 61.5% | -10% | -1% | 87.2% (active) | 0% | 5% | 85.5% (active) | 4% | 13% | 67% | -2% | 3% | 46.2% | -3% | 3% | 82% (active)
10 | COc1ccc(/C=C\Cc2cc3c(cc2OCCO)OCO3)cc1 | 3% | 92% (active) | 96.7% (active) | 7% | 95% (active) | 96.7% (active) | 7% | 97% (active) | 97.8% (active) | 1% | 82% (active) | 69.6% | -1% | 96% (active) | 85.6% (active) | -2% | 97% (active) | 97.2% (active)
11 | S=C1C(=Nc2ccccc2)N(c2ccccc2)/C(=N\c2cccc[n+]2Cc2ccccc2)N1c1ccccc1 | -17% | 89% (active) | 96.6% (active) | -10% | 99% (active) | 97.9% (active) | -1% | 72% (active) | 98.7% (active) | -17% | 48% | 94.5% (active) | -20% | 85% (active) | 98% (active) | -23% | 96% (active) | 98.2% (active)
12 | CCCCCCCCCCCCCCCCCC(=O)OC(C)CCC1CCCO1 (stereo not given) | 4% | -6% | 26.4% | 1% | 0% | 12.8% | 5% | 11% | 5.9% | 5% | 3% | 0.1% | 1% | -2% | -5.95% | 1% | -58% | 13%
13 | CCOC(=O)n1c2ccccc2c(=O)n1CCO | -23% | -15% | 97.5% (active) | -16% | -19% | 98.9% (active) | -19% | -12% | 87.7% (active) | -32% | -18% | 43.2% | -28% | -11% | 97.3% (active) | -33% | -11% | 50%
14 | COC(=O)c1nc(=S)[nH]c(C(=O)OC)c1C(=O)C(C)(C)C | 6% | 24% | -6.8% | 4% | 18% | -10.4% | 11% | 22% | -21.9% | 5% | 22% | 45.6% | 5% | 26% | -25.2% | 9% | 20% | 4.75%
15 | CSc1ccc(/C=C2/C[N+](C)(C)C/C(=C/c3ccc(SC)cc3)C2=O)cc1 | 41% | 41% | 90.6% (active) | 22% | 22% | 90.7% (active) | 34% | 34% | 87.3% (active) | 20% | 20% | 86.5% (active) | 6% | 6% | 90.2% (active) | 32% | 32% | 86.7% (active)
16 | Fc1cccc(CSc2n[nH]c(=S)c3nc[nH]c23)c1 | 0% | -3% | 9.9% | -8% | -1% | 10% | -1% | -10% | 15.4% | -7% | -14% | 40.8% | -2% | -3% | -3.85% | -16% | -16% | 5.1%
17 | Cc1ccc2[nH]c3c(c2c1)[n+]([O-])c1ccccc1[n+]3[O-] | 5% | 16% | -17.4% | 3% | -4% | 35.5% | -8% | -13% | 5.8% | -4% | -7% | -22.5% | -8% | -6% | 37.3% | -6% | 7% | -0.5%
18 | Cc1ccc([Si](O)(c2ccc(C)cc2)c2ccc(C)cc2)cc1 | 85% (active) | 92% (active) | 95.2% (active) | 78% (active) | 94% (active) | 93% (active) | 71% (active) | -27% | 93.5% (active) | 67% | 90% (active) | 93.6% (active) | 75% (active) | 92% (active) | 86.3% (active) | 84% (active) | 93% (active) | 94.4% (active)
19 | COc1cc2cnc(-c3ccccc3)cc2cc1OC | 14% | 71% (active) | 43.5% | 11% | 76% (active) | 17.6% | 5% | 63% | 13.9% | -15% | 99% (active) | 26.9% | 48% | 99% (active) | 81.3% (active) | 13% | 86% (active) | 19.2%
20 | COC1CCC(/C(C#N)=C/c2ccco2)CC1 (stereo not given) | 17% | 22% | 61.7% | -5% | 13% | 57.3% | -5% | 26% | 78.2% (active) | 22% | 29% | -0.15% | 38% | 58% | 79.6% (active) | 8% | 49% | 57.1%
21 | CC(=O)C1(O)C(Br)CC2C3CC=C4CC(O)CCC4(C)C3CCC21C (stereo not given) | 43% | 98% (active) | 90.3% (active) | 37% | 99% (active) | 79.5% (active) | 46% | 98% (active) | 86.4% (active) | 37% | 98% (active) | 87.9% (active) | 49% | 98% (active) | 85% (active) | 53% | 98% (active) | 83.8% (active)
22 | O=C(Nc1ccc(Cl)cc1)Nc1nnc2nc(C(C(=O)/C=C/c3ccccc3)c3nc4nnc(NC(=O)Nc5ccc(Cl)cc5)n4[nH]c3=O)c(=O)[nH]n12 | -8% | 11% | 48.5% | -7% | -3% | 48% | 4% | 2% | 46.6% | -8% | 2% | 28.6% | -11% | 7% | 39.5% | -6% | 8% | 63.2%
23 | CC(=O)c1sc(Nc2ccc(Cl)c(Cl)c2)nc1C | 8% | 35% | 95% (active) | 4% | 19% | 81% (active) | 27% | 22% | 97% (active) | 1% | 35% | 91.2% (active) | 1% | 56% | 81.8% (active) | 15% | 47% | 93.2% (active)
24 | CC(=O)Oc1c(C2CCCCC2)cc([N+](=O)[O-])cc1[N+](=O)[O-] | 96% (active) | 99% (active) | 99.5% (active) | 91% (active) | 99% (active) | 99.7% (active) | 98% (active) | 99% (active) | 99.5% (active) | 79% (active) | 99% (active) | 98% (active) | 85% (active) | 99% (active) | 99.5% (active) | 97% (active) | 98% (active) | 99.6% (active)
25 | CN(C)C(=O)c1cc(Br)cc(-c2ccccc2)c1O | 4% | 77% (active) | 55.1% | 0% | 84% (active) | 73% (active) | 3% | 86% (active) | 75.8% (active) | 2% | 63% | 38.6% | 1% | 88% (active) | 87.5% (active) | -4% | 92% (active) | 51.8%
